An excerpt weighted towards active compounds, which were near 1.3% of everything screened.
RAD52 anneal inh: blocks human RAD52 DNA annealing | P43351 | recombinant RAD52 DNA annealing, FRET fluorescence | inhibition, % at 18.7 µM | hit rate 0.46% among 360,000;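 active = every replicate showing at least 50% inhibition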
Target sequence (P43351 whole entry, looked up): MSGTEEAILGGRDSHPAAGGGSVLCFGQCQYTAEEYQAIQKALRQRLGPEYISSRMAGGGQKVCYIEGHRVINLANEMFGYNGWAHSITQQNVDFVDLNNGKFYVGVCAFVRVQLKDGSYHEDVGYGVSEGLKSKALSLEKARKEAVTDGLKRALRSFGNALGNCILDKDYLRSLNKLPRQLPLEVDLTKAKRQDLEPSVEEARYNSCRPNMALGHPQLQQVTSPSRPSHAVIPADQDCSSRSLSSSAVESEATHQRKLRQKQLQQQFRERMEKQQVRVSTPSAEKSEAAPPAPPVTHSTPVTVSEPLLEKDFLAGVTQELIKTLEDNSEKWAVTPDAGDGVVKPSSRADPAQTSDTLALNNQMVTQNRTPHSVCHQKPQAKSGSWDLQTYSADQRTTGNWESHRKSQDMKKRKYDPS
RAD54 inh: RAD54 (human) branch migration inhibition; RAD54 Holliday junction branch migration, FAM/BHQ fluorescence; inhibition, % at 10.4 µM; hit rate 0.14% among 360,000; AID 602329;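 active = mean normalized replicate activity at least 40 and at least half of replicates scoring 40 or more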;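 also: 0% = median of neutral control wells and 100% = median of positive control wells; inhibitors cause a drop in the FAM fluorescence signal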
Active calls of the source: *; / = not tested or not shown; ! = repeats disagree.

SMILES	RAD52 anneal inh	RAD54 inh
CCCNC(=O)Nc1ccc2c(c1)C(=O)N(C)C[C@H](OC)[C@@H](C)CN(S(C)(=O)=O)[C@@H](C)CO2	12.1	/
C[C@H](CO)N1C[C@H](C)[C@H](CN(C)C(=O)Nc2ccc(N3CCN(C)CC3)cc2)OCc2cn(nn2)CCCC1=O	16.1	-0.2
C[C@@H]1CCCCO[C@@H](CN(C)S(C)(=O)=O)[C@H](C)CN([C@H](C)CO)C(=O)c2cc(NC(=O)Cc3ccccc3)ccc2O1	-3.9	4.1
COc1ccc(NC(=O)Nc2ccc3c(c2)CC(=O)N([C@H](C)CO)C[C@H](C)[C@@H](CN(C)Cc2ccc(Oc4ccccc4)cc2)O3)cc1	67.0*	-1.2
COc1ccc(NC(=O)Nc2ccc3c(c2)CC(=O)N([C@@H](C)CO)C[C@@H](C)[C@H](CN(C)Cc2ccc(-c4ccccc4)cc2)O3)cc1	57.5*	-1.4
CC(C)C#Cc1ccc2c(c1)O[C@H](CN(C)CC1CC1)[C@H](C)CN([C@H](C)CO)S2(=O)=O	20.1	3.8
C[C@@H]1CCCCO[C@@H](CN(C)Cc2ccccc2)[C@H](C)CN([C@H](C)CO)C(=O)c2cc(NS(=O)(=O)c3ccc(Cl)cc3)ccc2O1	60.6*	2.1
COc1ccc(NC(=O)Nc2ccc3c(c2)CC(=O)N([C@@H](C)CO)C[C@H](C)[C@H](CN(C)Cc2ccc(Oc4ccccc4)cc2)O3)cc1	26.4	6.2
COc1ccc(NC(=O)Nc2ccc3c(c2)CC(=O)N([C@H](C)CO)C[C@H](C)[C@@H](CN(C)Cc2ccc(-c4ccccc4)cc2)O3)cc1	49.0	-4.2
C[C@@H]1CN([C@@H](C)CO)C(=O)c2cc(NS(=O)(=O)c3ccc(F)cc3)ccc2O[C@@H](C)CCCCO[C@H]1CN(C)Cc1ccccc1	27.2	5.0
C[C@@H]1CN([C@@H](C)CO)S(=O)(=O)c2ccc(C#Cc3cccc(F)c3)cc2O[C@H]1CN(C)C	50.6*	-3.5
C[C@@H]1CN([C@@H](C)CO)S(=O)(=O)c2ccc(C#Cc3ccc(F)cc3)cc2O[C@@H]1CN(C)C(=O)CN(C)C	49.7	11.8
C[C@H]1CN([C@@H](C)CO)S(=O)(=O)c2ccc(C#Cc3ccc(F)cc3)cc2O[C@H]1CN(C)C(=O)CN(C)C	71.0*	3.8
C[C@@H]1CCCCO[C@H](CN(C)Cc2ccccc2)[C@H](C)CN([C@@H](C)CO)C(=O)c2cc(NS(=O)(=O)c3ccc(Cl)cc3)ccc2O1	54.4*	0.0
CNC[C@H]1Oc2cc(C#Cc3ccc(OC)cc3)ccc2S(=O)(=O)N([C@H](C)CO)C[C@@H]1C	55.6*	-4.2
C[C@@H]1CCCCO[C@H](CN(C)Cc2ccccc2)[C@@H](C)CN([C@@H](C)CO)C(=O)c2cc(NS(=O)(=O)c3ccc(Cl)cc3)ccc2O1	64.0*	-1.7
CCCC(=O)Nc1ccc2c(c1)C(=O)N(C)C[C@@H](OC)[C@H](C)CN(Cc1ccccc1OC)[C@H](C)CO2	4.8	-2.5
Cc1noc(C)c1NC(=O)Nc1ccc2c(c1)C(=O)N([C@@H](C)CO)C[C@@H](C)[C@@H](CN(C)C(=O)Cc1ccccc1)OCCCC[C@@H](C)O2	5.6	10.9
CCC(=O)N[C@@H]1CC[C@@H](CC(=O)OC)O[C@@H]1CO	-9.2	-3.0
O=C(C1CCC1)N1C[C@H]2[C@@H](c3ccccc31)[C@H](CO)N2S(=O)(=O)c1ccccc1	-18.3	18.9
CCCN(C)C[C@@H]1Oc2cc(C#CCC(C)C)ccc2S(=O)(=O)N([C@@H](C)CO)C[C@@H]1C	51.1*	2.0
C[C@H]1CN([C@@H](C)CO)C(=O)CCCn2cc(nn2)CO[C@@H]1CN(C)C(=O)Nc1ccc(N2CCN(C)CC2)cc1	54.6*!	-9.4
C[C@@H]1CCCCO[C@@H](CN(C)C(=O)Nc2cccc3ccccc23)[C@H](C)CN([C@H](C)CO)C(=O)c2cc(NC(=O)Cc3ccccc3)ccc2O1	-11.5	-2.8
C[C@H](CO)N1C[C@H](C)[C@H](CN(C)C(=O)Nc2ccc(C(F)(F)F)cc2)OCCCC[C@H](C)Oc2ccc(NC(=O)Cc3ccccc3)cc2C1=O	/	-13.6
COc1cccc(C(=O)Nc2ccc3c(c2)C(=O)N(C)C[C@H](OC)[C@H](C)CN(C(=O)C2CCCC2)[C@@H](C)CO3)c1	25.2	5.1
C[C@H](CO)N1C[C@H](C)[C@H](CN(C)Cc2ccccc2)OCCCC[C@H](C)Oc2ccc(NS(=O)(=O)c3ccc(F)cc3)cc2C1=O	77.1*	-10.7
Cc1noc(C)c1NC(=O)N(C)C[C@H]1Oc2cc(C#CCC3CCCC3)ccc2S(=O)(=O)N([C@@H](C)CO)C[C@@H]1C	4.9	-3.3
Cc1ccc(S(=O)(=O)Nc2ccc3c(c2)C(=O)N([C@@H](C)CO)C[C@H](C)[C@@H](CN(C)CC2CCCCC2)OCCCC[C@H](C)O3)cc1	54.8*	5.3

Screening data (PubChem)
